Results from the antibiotic and cytotoxicity screens of Wong et al. (2023).
The campaign covered roughly 39,000 compounds. About 3,300 (8.5%) were called active. This excerpt belongs to a sample that is enriched for actives.

The compounds below were run on HepG2 (assay: cytotoxicity call (relative viability < 0.9)). Conditions: 10 µM.

Compound	cytotoxicity call
Cc1ccc(S(=O)(=O)N(C)C[C@@H]2Oc3ncc(C#Cc4ccccc4)cc3C(=O)N([C@H](C)CO)C[C@@H]2C)cc1	inactive
C[C@@H]1CN([C@@H](C)CO)C(=O)Cc2cc(NS(=O)(=O)c3cccs3)ccc2O[C@@H]1CN(C)S(=O)(=O)c1cn(C)cn1	inactive
COc1ccc(S(=O)(=O)N(C)C[C@H]2OCCCC[C@@H](C)Oc3ccc(NC(=O)Nc4ccc(F)cc4)cc3C(=O)N([C@H](C)CO)C[C@@H]2C)cc1	active
C[C@@H]1CN([C@H](C)CO)C(=O)c2cc(-c3cccc(C(=O)N(C)C)c3)cnc2O[C@H]1CN(C)S(=O)(=O)c1cccc(F)c1	inactive
CCc1c(C)[nH]c(N2CCOCC2)nc1=O	inactive
C[C@H](CO)N1C[C@H](C)[C@@H](CN(C)C(=O)C2CCCCC2)Oc2cc(Br)ccc2S1(=O)=O	inactive
C[C@@H]1CN([C@@H](C)CO)S(=O)(=O)c2ccc(-c3ccc(C(=O)N(C)C)cc3)cc2O[C@@H]1CN(C)C(=O)C1CCOCC1	inactive
O=C(C[C@@H]1CC[C@H]2[C@@H](COC[C@@H](O)CN2C(=O)Nc2ccc(Cl)cc2)O1)NCCc1ccncc1	inactive
C[C@H]1CN([C@@H](C)CO)C(=O)c2cc(NC(=O)Nc3ccc(C(F)(F)F)cc3)ccc2O[C@@H]1CN(C)Cc1ccc(Oc2ccccc2)cc1	inactive
Cc1noc(C)c1NC(=O)N(C)C[C@H]1Oc2ccc(NC(=O)NC(C)C)cc2C(=O)N([C@H](C)CO)C[C@H]1C	inactive
C[C@@H]1CN([C@@H](C)CO)C(=O)c2cc(NC(=O)Nc3cccc4ccccc34)ccc2O[C@@H]1CN(C)CC1CCCCC1	inactive
Cc1ccc(S(=O)(=O)Nc2cccc3c2O[C@H](CN(C)C(=O)Nc2ccc(C(F)(F)F)cc2)[C@@H](C)CN([C@@H](C)CO)C3=O)cc1	inactive
Cc1noc(C)c1NC(=O)N(C)C[C@H]1Oc2ccc(NS(=O)(=O)c3ccccc3)cc2C(=O)N([C@H](C)CO)C[C@H]1C	inactive
CC(CN1c2ccccc2Sc2ccccc21)N(C)C.Cl (stereo unspecified)	active
CC(C)NC(=O)Nc1ccc2c(c1)C(=O)N([C@@H](C)CO)C[C@@H](C)[C@@H](CN(C)Cc1ccc(-c3ccccc3)cc1)O2	active
COCC#Cc1cnc2c(c1)C(=O)N([C@@H](C)CO)C[C@H](C)[C@@H](CN(C)S(=O)(=O)c1cn(C)cn1)O2	active
C[C@@H]1CN([C@@H](C)CO)C(=O)c2cc(NS(=O)(=O)c3cccs3)ccc2O[C@@H](C)CCCCO[C@@H]1CN(C)C(=O)NC1CCCCC1	inactive
CC(C)NC(=O)N(C)C[C@@H]1Oc2c(NC(=O)C3CCOCC3)cccc2C(=O)N([C@H](C)CO)C[C@@H]1C	inactive
C[C@@H]1CN([C@H](C)CO)C(=O)Cc2cc(NC(=O)Nc3ccc4c(c3)OCO4)ccc2O[C@@H]1CN(C)Cc1ccc(Cl)c(Cl)c1	inactive

Compound	cytotoxicity call
COc1ccc(CN(C)C[C@@H]2OCCCC[C@@H](C)Oc3ccc(NC(=O)Nc4ccc(C(F)(F)F)cc4)cc3C(=O)N([C@H](C)CO)C[C@@H]2C)cc1	active
CCc1nc2ccccc2nc1CC	inactive
COc1ccc(S(=O)(=O)N(C)C[C@H]2Oc3ccc(NC(=O)NC(C)C)cc3CC(=O)N([C@@H](C)CO)C[C@H]2C)cc1	inactive
C[C@@H]1CCCCO[C@H](CN(C)S(=O)(=O)c2ccc(Cl)cc2)[C@@H](C)CN([C@@H](C)CO)C(=O)c2cc(NC(=O)Nc3cccc4ccccc34)ccc2O1	inactive
COS(=O)(=O)[O-].COc1cc(N)cn[n+]1-c1ccccc1	active
COc1ccc(NC(=O)Nc2ccc3c(c2)C(=O)N([C@@H](C)CO)C[C@H](C)[C@@H](CN(C)Cc2ccc(Cl)c(Cl)c2)OCCCC[C@@H](C)O3)cc1	inactive
CS(=O)(=O)N1C[C@H](O)COC[C@H]2O[C@@H](CC(=O)NCc3ccccc3)CC[C@@H]21	inactive
OCc1cccc(Cn2cncn2)c1	inactive
C[C@H](CO)N1C[C@H](C)[C@@H](CN(C)C(=O)CCC(F)(F)F)OCCCC[C@H](C)Oc2ccc(NC(=O)C3CCCCC3)cc2C1=O	inactive
C[C@H](CO)N1C[C@H](C)[C@H](CN(C)Cc2ccccc2)Oc2ccc(NC(=O)Nc3cccc4ccccc34)cc2CC1=O	active
C[C@H](CO)N1C[C@H](C)[C@@H](CN(C)Cc2ccccc2)Oc2cc(C#CC(C)(C)O)ccc2S1(=O)=O	inactive
CS(=O)(=O)N1C[C@@H]2COC[C@@]2(CN2CCOCC2)C1	inactive
O=C(C[C@@H]1CC[C@H]2[C@@H](COC[C@@H](O)CN2S(=O)(=O)c2cccc(Cl)c2)O1)NC1Cc2ccccc2C1	inactive
Cc1ccc(S(=O)(=O)N(C)C[C@@H]2OCCCC[C@@H](C)Oc3ccc(NC(=O)NC4CCCCC4)cc3C(=O)N([C@@H](C)CO)C[C@H]2C)cc1	inactive
O=C(NO)c1ccncc1	inactive
COc1ccc(S(=O)(=O)N(C)C[C@@H]2OCCCC[C@H](C)Oc3ccc(NC(=O)Nc4ccc(C(F)(F)F)cc4)cc3C(=O)N([C@H](C)CO)C[C@@H]2C)cc1	inactive
Cn1nnc(NCc2ccccc2)n1	inactive
COc1ccc(S(=O)(=O)Nc2ccc3c(c2)C(=O)N([C@H](C)CO)C[C@H](C)[C@@H](CN(C)C(=O)Nc2c(C)noc2C)OCCCC[C@@H](C)O3)cc1	inactive
C[C@@H]1CN([C@H](C)CO)C(=O)c2cc(NC(=O)Nc3ccc(C(F)(F)F)cc3)ccc2O[C@@H](C)CCCCO[C@@H]1CN(C)C(=O)C1CCCCC1	active

Compound	cytotoxicity call
CO[C@H]1O[C@H](CO)[C@@H](OC(=O)c2ccc(Br)cc2)[C@@H]2OC(=O)[C@@H](Cc3ccccc3)C/C=C/C[C@H](Cc3ccccc3)C(=O)O[C@@H]12	inactive
O=C(C[C@@H]1CC[C@H]2[C@@H](COC[C@H](O)CN2C(=O)Nc2ccc(Cl)c(Cl)c2)O1)NCc1ccc(Cl)c(Cl)c1	inactive
COc1ccc(NC(=O)Nc2ccc3c(c2)C(=O)N([C@@H](C)CO)C[C@H](C)[C@@H](CN(C)S(=O)(=O)c2cccs2)OCCCC[C@@H](C)O3)cc1	active
C[C@H]1CCCCO[C@H](CN(C)S(=O)(=O)c2ccc(Cl)cc2)[C@@H](C)CN([C@@H](C)CO)C(=O)c2cc(NC(=O)c3ccncc3)ccc2O1	inactive
C[C@@H]1CN([C@H](C)CO)C(=O)c2cc(NS(=O)(=O)c3ccc(F)cc3)ccc2O[C@@H](C)CCCCO[C@H]1CN(C)Cc1ccc2c(c1)OCO2	inactive
O=C(C[C@@H]1C[C@@H]2c3cc(NS(=O)(=O)c4ccccc4)ccc3O[C@@H]2[C@@H](CO)O1)NC1CCCCC1	inactive
C[C@H](CO)N1C[C@H](C)[C@@H](CN(C)S(=O)(=O)c2cccs2)Oc2c(NC(=O)C3CCOCC3)cccc2C1=O	inactive
Cc1ccc(=O)[nH]n1	inactive
COc1ccc([C@@H]([C@H](Cc2ccccc2)OC(C)=O)N2C[C@H](CC(=O)N(C)C)[C@@H]3[C@H]([C@@H]2Cc2ccccc2)N(C)O[C@H]3c2ccccc2)cc1	inactive
C[C@H]1CCCCO[C@@H](CN(C)C(=O)Nc2ccccc2)[C@@H](C)CN([C@@H](C)CO)C(=O)c2cc(NC(=O)Cc3ccccc3)ccc2O1	inactive
C[C@@H]1CN([C@@H](C)CO)C(=O)c2cccc(NC(=O)Nc3ccc(F)cc3)c2O[C@@H]1CN(C)Cc1ccc(C(=O)Nc2ccccc2N)cc1	active
C[C@H](CO)N1C[C@H](C)[C@@H](CN(C)S(=O)(=O)c2ccccc2)Oc2ccc(NC(=O)CCN3CCOCC3)cc2CC1=O	inactive
C[C@H]1CN([C@@H](C)CO)C(=O)c2cc(NC(=O)C3CC3)ccc2O[C@H]1CN(C)S(=O)(=O)c1cccs1	inactive
C[C@H](CO)N1C[C@H](C)[C@@H](CN(C)S(=O)(=O)c2ccccc2)Oc2ncc(Br)cc2C1=O	inactive
C[C@H]1CN([C@@H](C)CO)S(=O)(=O)c2ccc(C3=CCCCC3)cc2O[C@@H]1CN(C)S(=O)(=O)c1cn(C)cn1	inactive
COc1ccc(S(=O)(=O)Nc2cccc3c2O[C@H](CN(C)C(=O)Nc2cccc4ccccc24)[C@H](C)CN([C@@H](C)CO)C3=O)cc1	inactive
O=C(C[C@H]1C[C@@H]2c3cc(NC(=O)c4ccc5c(c4)OCO5)ccc3O[C@@H]2[C@H](CO)O1)NCc1cccnc1	inactive
Cc1cc(C(=O)Nc2cccc3c2O[C@@H](CN(C)C(=O)Nc2ccc4c(c2)OCO4)[C@H](C)CN([C@@H](C)CO)C3=O)n(C)n1	inactive
C[C@@H]1CN([C@H](C)CO)C(=O)c2cc(NS(=O)(=O)c3ccc(Cl)cc3)ccc2O[C@@H](C)CCCCO[C@H]1CN(C)C(=O)Nc1ccc(F)cc1	active
